Among the data in ChEMBL document CHEMBL1961873, “Compounds: GSK PKIS; Assays: Nanosyn kinase panel” (2012) are inhibition values, retold here.

Test [1] concerns the target T1, Tyrosine-protein kinase ITK/TSK (Homo sapiens) (UniProt Q08881).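 Further: values are mean percent inhibition of ITK from the GSK PKIS screen.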
T1 sequence (whole entry): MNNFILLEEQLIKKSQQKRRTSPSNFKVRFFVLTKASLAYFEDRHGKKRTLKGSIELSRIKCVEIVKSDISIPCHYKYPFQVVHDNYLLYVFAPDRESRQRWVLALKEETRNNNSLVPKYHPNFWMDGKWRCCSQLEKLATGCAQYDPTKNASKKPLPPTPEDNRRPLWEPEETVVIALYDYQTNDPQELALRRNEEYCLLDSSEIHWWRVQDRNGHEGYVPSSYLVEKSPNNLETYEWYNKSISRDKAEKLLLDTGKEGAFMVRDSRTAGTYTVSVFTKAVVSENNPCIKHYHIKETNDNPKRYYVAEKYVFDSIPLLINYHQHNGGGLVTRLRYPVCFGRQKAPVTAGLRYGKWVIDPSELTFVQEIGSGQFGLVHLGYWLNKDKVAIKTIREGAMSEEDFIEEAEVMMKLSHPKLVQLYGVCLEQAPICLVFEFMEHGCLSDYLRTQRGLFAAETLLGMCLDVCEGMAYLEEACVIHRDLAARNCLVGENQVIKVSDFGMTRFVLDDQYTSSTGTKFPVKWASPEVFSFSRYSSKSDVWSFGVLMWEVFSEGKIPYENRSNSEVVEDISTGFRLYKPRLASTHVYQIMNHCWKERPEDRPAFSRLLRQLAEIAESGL
To be noted: at 1 µM.

The target of test [2] is Tyrosine-protein kinase JAK1 (Homo sapiens) (UniProt P23458). As to conditions: at 0.1 µM.
Sequence of Tyrosine-protein kinase JAK1 (Homo sapiens) (P23458 whole entry): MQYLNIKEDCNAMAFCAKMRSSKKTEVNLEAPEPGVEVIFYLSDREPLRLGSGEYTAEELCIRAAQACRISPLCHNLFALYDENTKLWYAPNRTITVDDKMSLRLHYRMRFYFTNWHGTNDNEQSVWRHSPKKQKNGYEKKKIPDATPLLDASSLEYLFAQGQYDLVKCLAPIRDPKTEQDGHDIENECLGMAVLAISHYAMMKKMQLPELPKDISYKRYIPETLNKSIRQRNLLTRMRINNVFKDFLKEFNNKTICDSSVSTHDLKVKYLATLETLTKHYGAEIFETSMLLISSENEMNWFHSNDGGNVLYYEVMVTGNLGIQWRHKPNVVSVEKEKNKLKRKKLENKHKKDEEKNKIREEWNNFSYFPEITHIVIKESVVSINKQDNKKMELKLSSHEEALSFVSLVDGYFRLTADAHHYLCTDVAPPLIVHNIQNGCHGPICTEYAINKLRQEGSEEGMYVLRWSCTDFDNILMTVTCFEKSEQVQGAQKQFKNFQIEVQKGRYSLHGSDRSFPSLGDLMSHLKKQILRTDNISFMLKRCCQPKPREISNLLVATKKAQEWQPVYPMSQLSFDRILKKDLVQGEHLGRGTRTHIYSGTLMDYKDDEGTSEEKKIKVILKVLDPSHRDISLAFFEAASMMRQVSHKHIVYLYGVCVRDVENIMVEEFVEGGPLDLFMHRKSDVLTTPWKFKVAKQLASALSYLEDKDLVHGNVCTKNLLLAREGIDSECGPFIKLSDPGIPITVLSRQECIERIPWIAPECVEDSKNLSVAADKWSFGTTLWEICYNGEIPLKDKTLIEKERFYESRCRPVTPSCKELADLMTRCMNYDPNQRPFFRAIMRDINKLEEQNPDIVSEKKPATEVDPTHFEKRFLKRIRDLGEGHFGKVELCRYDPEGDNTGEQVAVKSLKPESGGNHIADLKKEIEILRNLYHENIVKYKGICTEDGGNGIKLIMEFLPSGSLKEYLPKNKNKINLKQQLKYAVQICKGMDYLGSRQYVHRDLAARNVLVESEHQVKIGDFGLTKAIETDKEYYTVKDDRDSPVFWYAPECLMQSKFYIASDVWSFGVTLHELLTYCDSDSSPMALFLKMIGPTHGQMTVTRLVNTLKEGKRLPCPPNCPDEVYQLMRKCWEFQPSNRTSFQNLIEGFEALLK
Test [3] has the same target. To be noted: at 1 µM.
Test [4] addresses Tyrosine-protein kinase JAK2 (Homo sapiens) (UniProt O60674). To be noted: at 0.1 µM.
Test [5] has the same target. As to conditions: at 1 µM.
The target of test [6] is T2, Tyrosine-protein kinase JAK3 (Homo sapiens) (UniProt P52333).
T2 sequence (whole entry): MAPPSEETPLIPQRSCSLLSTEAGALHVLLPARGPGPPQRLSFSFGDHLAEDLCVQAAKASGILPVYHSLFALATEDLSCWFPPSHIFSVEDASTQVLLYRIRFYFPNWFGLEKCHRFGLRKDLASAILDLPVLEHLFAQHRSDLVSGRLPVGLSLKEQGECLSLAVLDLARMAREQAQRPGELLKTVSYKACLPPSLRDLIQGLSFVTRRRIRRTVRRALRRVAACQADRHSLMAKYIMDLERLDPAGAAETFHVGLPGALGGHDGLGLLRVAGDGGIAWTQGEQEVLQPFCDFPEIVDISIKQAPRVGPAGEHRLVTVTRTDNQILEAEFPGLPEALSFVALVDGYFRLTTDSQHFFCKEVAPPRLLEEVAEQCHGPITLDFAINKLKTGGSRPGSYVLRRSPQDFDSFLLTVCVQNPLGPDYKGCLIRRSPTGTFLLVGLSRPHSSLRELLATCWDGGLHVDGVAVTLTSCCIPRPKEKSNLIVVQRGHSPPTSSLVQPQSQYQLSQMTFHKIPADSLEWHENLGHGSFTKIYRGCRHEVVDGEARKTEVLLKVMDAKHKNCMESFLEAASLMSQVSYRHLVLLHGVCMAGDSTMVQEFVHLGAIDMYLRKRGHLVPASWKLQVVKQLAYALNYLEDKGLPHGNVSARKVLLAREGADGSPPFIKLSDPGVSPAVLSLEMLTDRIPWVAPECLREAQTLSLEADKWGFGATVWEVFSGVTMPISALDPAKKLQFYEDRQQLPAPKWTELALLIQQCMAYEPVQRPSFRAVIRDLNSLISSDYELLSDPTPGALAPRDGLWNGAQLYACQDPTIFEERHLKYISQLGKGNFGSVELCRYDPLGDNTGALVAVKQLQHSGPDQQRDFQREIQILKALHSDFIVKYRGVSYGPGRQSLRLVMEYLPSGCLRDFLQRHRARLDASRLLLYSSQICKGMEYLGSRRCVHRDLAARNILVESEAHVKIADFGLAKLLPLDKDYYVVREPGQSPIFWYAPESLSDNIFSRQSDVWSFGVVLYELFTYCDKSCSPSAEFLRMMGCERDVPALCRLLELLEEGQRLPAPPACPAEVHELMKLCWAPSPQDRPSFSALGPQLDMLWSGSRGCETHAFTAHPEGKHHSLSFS
As to conditions: at 0.1 µM.

Test [7] deals with T2, Tyrosine-protein kinase JAK3 (Homo sapiens). As to conditions: at 1 µM.
Test [8] has as its target Vascular endothelial growth factor receptor 2 (Homo sapiens) (UniProt P35968). To be noted: at 0.1 µM.
Test [9] has the same target. To be noted: at 1 µM.
For test [10], the target named is Mast/stem cell growth factor receptor Kit (Homo sapiens) (UniProt P10721). To be noted: at 0.1 µM.
Sequence of Mast/stem cell growth factor receptor Kit (Homo sapiens) (P10721 whole entry): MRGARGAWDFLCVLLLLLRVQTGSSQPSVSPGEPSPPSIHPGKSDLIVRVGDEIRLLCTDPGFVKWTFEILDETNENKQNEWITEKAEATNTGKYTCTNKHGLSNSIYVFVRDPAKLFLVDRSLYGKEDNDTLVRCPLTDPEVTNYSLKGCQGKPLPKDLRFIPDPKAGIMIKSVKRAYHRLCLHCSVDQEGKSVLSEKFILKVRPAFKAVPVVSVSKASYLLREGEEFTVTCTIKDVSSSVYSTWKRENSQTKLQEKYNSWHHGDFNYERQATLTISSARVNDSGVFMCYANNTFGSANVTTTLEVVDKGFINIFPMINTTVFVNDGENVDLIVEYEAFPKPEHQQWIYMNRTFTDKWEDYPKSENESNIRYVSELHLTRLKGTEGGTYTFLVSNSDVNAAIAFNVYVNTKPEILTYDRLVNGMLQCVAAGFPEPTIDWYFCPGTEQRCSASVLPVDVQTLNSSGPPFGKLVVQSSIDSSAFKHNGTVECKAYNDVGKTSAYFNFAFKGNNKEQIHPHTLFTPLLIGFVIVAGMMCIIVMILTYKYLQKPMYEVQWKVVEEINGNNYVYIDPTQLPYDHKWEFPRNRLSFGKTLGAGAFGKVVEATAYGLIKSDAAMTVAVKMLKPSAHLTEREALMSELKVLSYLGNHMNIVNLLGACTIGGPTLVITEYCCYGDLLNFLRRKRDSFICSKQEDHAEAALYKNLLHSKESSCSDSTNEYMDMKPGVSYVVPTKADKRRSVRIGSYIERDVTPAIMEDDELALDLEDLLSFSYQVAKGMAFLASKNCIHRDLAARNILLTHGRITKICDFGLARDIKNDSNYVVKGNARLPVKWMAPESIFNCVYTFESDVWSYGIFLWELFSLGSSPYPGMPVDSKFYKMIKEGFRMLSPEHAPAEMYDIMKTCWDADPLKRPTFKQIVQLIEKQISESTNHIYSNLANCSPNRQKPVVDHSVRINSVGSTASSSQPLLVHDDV
For test [11] the target is unchanged. To be noted: at 1 µM.
Test [12] relates to Mast/stem cell growth factor receptor Kit (Homo sapiens), P10721 [D816V]. As to conditions: at 0.1 µM.
Sequence of Mast/stem cell growth factor receptor Kit (Homo sapiens), P10721 [D816V] (P10721 whole entry D816V): as the sequence (P10721 whole entry) above, with D816V counted along it
Test [13] has the same test system. To be noted: at 1 µM.
The subject of test [14] is Mast/stem cell growth factor receptor Kit (Homo sapiens), P10721 [T670I]. To be noted: at 0.1 µM.
For test [15] the test system is unchanged. As to conditions: at 1 µM.
Test [16] deals with Mast/stem cell growth factor receptor Kit (Homo sapiens), P10721 [V560G]. To be noted: at 0.1 µM.
Sequence of Mast/stem cell growth factor receptor Kit (Homo sapiens), P10721 [V560G] (P10721 whole entry V560G): as the sequence (P10721 whole entry) above, with V560G counted along it
For test [17] the test system is unchanged. To be noted: at 1 µM.
Test [18] concerns the target Tyrosine-protein kinase Lck (Homo sapiens) (UniProt P06239). To be noted: at 0.1 µM.
Test [19] shares this target. To be noted: at 1 µM.
Test [20] deals with Leukocyte tyrosine kinase receptor (Homo sapiens) (UniProt P29376). To be noted: at 0.1 µM.
Sequence of Leukocyte tyrosine kinase receptor (Homo sapiens) (P29376 whole entry): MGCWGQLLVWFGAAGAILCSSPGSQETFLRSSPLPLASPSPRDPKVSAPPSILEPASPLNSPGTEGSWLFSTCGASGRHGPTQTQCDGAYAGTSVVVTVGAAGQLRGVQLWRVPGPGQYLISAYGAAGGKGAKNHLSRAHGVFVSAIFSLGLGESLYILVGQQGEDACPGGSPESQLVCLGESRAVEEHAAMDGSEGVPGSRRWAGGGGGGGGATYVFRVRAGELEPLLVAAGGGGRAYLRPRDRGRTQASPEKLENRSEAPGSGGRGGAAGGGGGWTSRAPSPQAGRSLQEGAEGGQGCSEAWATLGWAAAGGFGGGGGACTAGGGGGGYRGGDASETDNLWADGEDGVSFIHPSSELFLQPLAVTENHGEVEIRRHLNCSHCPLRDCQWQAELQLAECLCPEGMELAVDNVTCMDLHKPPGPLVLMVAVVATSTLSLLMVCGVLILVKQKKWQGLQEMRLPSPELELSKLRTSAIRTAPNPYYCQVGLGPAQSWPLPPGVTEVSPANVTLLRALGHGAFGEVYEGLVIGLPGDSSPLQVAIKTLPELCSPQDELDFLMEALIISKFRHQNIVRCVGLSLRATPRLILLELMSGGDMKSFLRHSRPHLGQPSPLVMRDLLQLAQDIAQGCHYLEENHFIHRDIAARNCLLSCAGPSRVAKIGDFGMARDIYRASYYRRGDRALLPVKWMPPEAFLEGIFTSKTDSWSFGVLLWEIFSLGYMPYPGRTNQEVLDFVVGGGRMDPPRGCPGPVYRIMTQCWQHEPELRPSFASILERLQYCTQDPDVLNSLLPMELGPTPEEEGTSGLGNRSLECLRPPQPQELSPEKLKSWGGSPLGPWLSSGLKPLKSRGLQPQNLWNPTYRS

Sequence of Vascular endothelial growth factor receptor 2 (Homo sapiens) (P35968 whole entry): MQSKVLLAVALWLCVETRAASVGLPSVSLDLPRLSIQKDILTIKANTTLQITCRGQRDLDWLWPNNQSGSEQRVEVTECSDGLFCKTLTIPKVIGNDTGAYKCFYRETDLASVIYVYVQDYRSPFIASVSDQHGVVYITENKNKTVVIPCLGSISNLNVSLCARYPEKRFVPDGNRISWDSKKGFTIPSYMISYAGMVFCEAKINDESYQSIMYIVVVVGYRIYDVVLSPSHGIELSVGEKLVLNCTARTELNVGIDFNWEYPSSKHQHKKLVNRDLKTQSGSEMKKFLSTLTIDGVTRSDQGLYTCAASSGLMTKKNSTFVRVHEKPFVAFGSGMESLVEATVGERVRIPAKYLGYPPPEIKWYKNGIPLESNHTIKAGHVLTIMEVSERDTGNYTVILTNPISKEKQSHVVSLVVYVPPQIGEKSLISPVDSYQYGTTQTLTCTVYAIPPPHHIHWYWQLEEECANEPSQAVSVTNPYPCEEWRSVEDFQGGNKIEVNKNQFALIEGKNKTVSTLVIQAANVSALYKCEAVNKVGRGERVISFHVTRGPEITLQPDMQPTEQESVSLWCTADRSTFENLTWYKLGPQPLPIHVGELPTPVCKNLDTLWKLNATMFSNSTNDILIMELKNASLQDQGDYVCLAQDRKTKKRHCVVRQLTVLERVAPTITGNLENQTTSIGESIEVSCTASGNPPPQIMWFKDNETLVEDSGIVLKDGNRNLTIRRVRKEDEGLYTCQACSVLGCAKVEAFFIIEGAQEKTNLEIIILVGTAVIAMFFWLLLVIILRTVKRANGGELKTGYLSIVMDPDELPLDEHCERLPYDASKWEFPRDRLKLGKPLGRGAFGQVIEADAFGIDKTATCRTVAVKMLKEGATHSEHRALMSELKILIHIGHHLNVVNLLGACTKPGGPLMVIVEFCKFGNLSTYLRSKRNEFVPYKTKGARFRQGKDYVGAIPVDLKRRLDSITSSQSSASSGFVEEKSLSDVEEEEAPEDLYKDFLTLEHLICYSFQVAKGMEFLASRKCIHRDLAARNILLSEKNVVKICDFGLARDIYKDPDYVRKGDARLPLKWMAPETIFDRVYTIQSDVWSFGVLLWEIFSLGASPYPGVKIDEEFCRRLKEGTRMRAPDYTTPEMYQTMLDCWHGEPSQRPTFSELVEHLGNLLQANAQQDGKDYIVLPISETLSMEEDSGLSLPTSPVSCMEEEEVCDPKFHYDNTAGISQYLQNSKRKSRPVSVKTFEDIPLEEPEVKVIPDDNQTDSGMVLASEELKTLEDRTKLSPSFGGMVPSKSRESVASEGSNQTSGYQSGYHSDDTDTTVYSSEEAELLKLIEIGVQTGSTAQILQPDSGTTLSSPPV
Sequence of Mast/stem cell growth factor receptor Kit (Homo sapiens), P10721 [T670I] (P10721 whole entry T670I): as the sequence (P10721 whole entry) above, with T670I counted along it
Sequence of Tyrosine-protein kinase Lck (Homo sapiens) (P06239 2-509 limits assumed): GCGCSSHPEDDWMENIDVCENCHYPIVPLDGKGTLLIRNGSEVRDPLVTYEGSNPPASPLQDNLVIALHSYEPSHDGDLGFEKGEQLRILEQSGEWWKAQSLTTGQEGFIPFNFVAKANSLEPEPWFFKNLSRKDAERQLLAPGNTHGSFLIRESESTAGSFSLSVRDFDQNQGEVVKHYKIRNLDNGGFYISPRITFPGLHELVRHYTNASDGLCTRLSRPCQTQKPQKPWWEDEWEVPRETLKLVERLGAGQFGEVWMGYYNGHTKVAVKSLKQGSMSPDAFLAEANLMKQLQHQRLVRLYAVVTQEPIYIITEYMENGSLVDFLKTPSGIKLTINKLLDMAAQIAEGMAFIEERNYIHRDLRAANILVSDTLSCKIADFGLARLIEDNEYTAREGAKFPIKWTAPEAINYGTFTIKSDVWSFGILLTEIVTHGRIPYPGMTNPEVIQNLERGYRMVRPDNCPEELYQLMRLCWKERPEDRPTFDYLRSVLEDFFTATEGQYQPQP

In general, inhibition refers to the drop in the measured response relative to a control, in per cent. As for `Cc1ccc(Nc2ccnc(Nc3cccc(C(N)=O)c3)n2)cc1O`, the inhibition in [1] was 0.3%; in [2] it was 5.16%; in test [3], 32.7%; in test [4], 5.29%; in test [5], 45.8%; in test [6], -4.07%. Further, the inhibition in test [7] was determined as 14%; in test [8] it was 76.9%; in [9] it was 90.7%; in test [10], 8.57%; in test [11], 42.7%; in test [12], 14.9%. The inhibition in test [13] is 54.3%; in [14], 2.19%; in test [15], 5.43%; in [16] it was 3.09%; in test [17], 21.1%; in [18], 29.2%. In addition, the inhibition turned out to be 72.2% in test [19] and 4.36% in test [20].
In the case of `COc1cc(Nc2nccc(-c3cnn4ncccc34)n2)cc(OC)c1`, the inhibition came out at 11.8% in test [1]; 4.49% in test [2]; 22.9% in [3]; 1.89% in test [4]; 36.4% in [5]; 7.71% in test [6]. The inhibition came to 60.5% in [7]; 14.8% in test [8]; 63.8% in test [9]; 96.2% in [10]; 97.3% in [11]; 1.93% in test [12]. Besides, the inhibition in test [13] came out at 9.04%; in test [14] it was 80.7%; in test [15], 98.1%; in [16], 65.2%; in [17], 92.5%; in test [18] it was 2.75%. Besides, the inhibition in [19] amounted to 19.2%; in test [20], 4.41%.
For `COc1ccc(-c2nn3ncccc3c2-c2ccnc(Nc3cccc(C(F)(F)F)c3)n2)cc1`, the inhibition in test [1] is 1.39%; in [2], 2.27%; in [3], 3.13%; in test [4], 0.53%; in test [5], 0.47%; in test [6] it was -3.85%. Further, the inhibition was -0.01% in [7]; 3.64% in test [8]; 11.1% in test [9]; 3.46% in test [10]; 26.5% in [11]; 0.93% in test [12]. For the same compound, the inhibition was 3.05% in test [13]; 3.67% in [14]; 4.13% in test [15]; -1.16% in test [16]; 7.05% in test [17]; 3.91% in test [18]. Further, the inhibition in test [19] stood at 20.3%; in test [20], 2.17%.
In the case of `CC(C)c1ccc(Nc2nccc(-c3cnn4ncccc34)n2)cc1`, the inhibition in test [1] was determined as 1.41%; in test [2], 2.68%; in [3] it was 8.98%; in test [4] it was 2.04%; in test [5], 8.72%; in test [6] it was 0.01%. Further, the inhibition is 6.19% in [7]; 5.7% in test [8]; 14.6% in test [9]; 68.6% in test [10]; 95.5% in [11]; 2.6% in test [12]. The inhibition in test [13] is 4.42%; in [14], 19.5%; in [15], 81.3%; in [16], 17.7%; in test [17], 64%; in test [18], 1.2%. Besides, the inhibition worked out at 3.47% in test [19] and 2.91% in test [20].
On to `COc1cc(/C=N/Nc2ncnc3c2cnn3C(C)C)ccc1O`, for which the inhibition was 5% in test [1]; 2.44% in test [2]; 14.2% in [3]; 0.62% in test [4]; 0.55% in test [5]; 0.75% in test [6]. The inhibition in test [7] was 3.25%; in [8] it was 4.03%; in [9], 19.8%; in test [10], 8.94%; in test [11], 53.3%; in [12] it was -1.37%. Further, the inhibition in test [13] was 4.07%; in test [14], 3.16%; in [15] it was -0.48%; in test [16] it was 1.9%; in test [17], 7.86%; in test [18] it was 16.7%. Also, the inhibition in [19] was 52.8%; in test [20], 1.55%.
